Measurements as given in PubChem BioAssay (NCATS).
Inconclusive results are not listed. A number with no mark means an inactive call. The source made the active and inactive calls. Calls come from the whole dose curve; as a rule, active = well fitted inhibition curve with a large enough effect; inconclusive = small, poorly fitted or top-dose-only effect; inactive = flat fitted curve, though single readings scatter.

The molecules below were run on Zika virus NS2B-NS3 protease (assay: Primary screen GU AMC qHTS for Zika virus inhibitors (AID 1347154; note: nearly all actives have a fitted effect of over 70% in size;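 for activity change, negative = inhibition: 0% = no-inhibitor control and -100% = no-enzyme control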)). Details: Zika NS2B-NS3 unlinked protease, AMC fluorogenic substrate; series mostly up to 54.1 µM; activity change, negative = inhibition: at the top concentration.
Description: Avindra Nath, Ph.D., National Institute of Neurological Disorders and Stroke (NINDS), Bethesda, MD
Radhakrishnan Padmanabhan, Ph.D., Georgetown University (GU), Washington D.C.
Zika Virus causes congenital defects, including microcephaly and is associated with Guillain-Barre syndrome, eningoencephalitis and myelitis in infected adult. […] Using a target-based approach, we hope to establish a screening paradigm to uncover novel, cell-active NS2B-NS3 protease (Zika Virus) specific inhibitors from NCATS' collection of small molecules using qHTS.
Early Translation Branch (ETB)
National Center for Advancing Translational Sciences (NCATS), Rockville, MD
National Institute of Health (NIH), Bethesda, Maryland
Padmanabhan lab provided the NS2B hydrophilic domain and NS3 protease domain in a noncovalent complex used for the unlinked assay. Control compound aprotinin is obtained from Thermo Scientific (#78432; Waltham, Massachusetts). NS2B-NS3 AMC substrate (Bz-Nle-Lys-Arg-Arg-AMC; Nle-KRR-AMC) purchased from Bachem (#I-1995; Torrance, CA). Ac-VKTGKR-AMC purchased from Genscript or Bachem, Ac-FAAGKR-AMC purchased from Genscript, Ac-GLVKRR-AMC purchased from Genscript, Ac-LKKR-AMC purchased from Genscript.
GU AMC unlinked NS2B-NS3 protease qHTS protocol
Briefly, 3 microL of Zika virus unlinked NS2B-NS3 protease (25 nM for linked final concentration), in assay buffer (10 mM Tris-HCl pH 8.0 with 0.01% Tween 20) was dispensed into a 1,536-well solid-bottom black plate (Greiner Bio One, Monroe, NC). […] Plates were then read immediately on a ViewLux High-throughput CCD imager (PerkinElmer, Waltham, MA) equipped with standard UV fluorescence optics (340(30) nm excitation, 450(20) nm emission) then incubated (room temperature, protected from light) for 15 minutes (~20% conversion). The change in fluorescence intensity over the 15-minute reaction period was normalized against no-inhibitor and no-enzyme controls and the resulting percent inhibition data were fitted to a 4-parameter Hill equation. Aprotinin was used as the intraplate control.
Potency is the fitted concentration of half-maximal effect.

Structure (SMILES)	activity change, negative = inhibition	Potency
COc1ccc2c(C(=O)c3ccc(Cl)cc3)c(C)n(CC(=O)O)c2c1	-3.66%	–
O=C(O)CCCCCCNC1c2ccccc2CCc2ccccc21	-4.43%	–
CCOC(C(=O)OCCN(C)C)(c1ccccc1)c1ccccc1	12%	–
O=C(CCCN1CCC(n2c(=O)[nH]c3ccccc32)CC1)c1ccc(F)cc1	-2.96%	–
C1CN2CCC1CC2	-3.07%	–
ClCc1cccc(Cl)c1	-0.447%	–
CC(C)NCC(O)c1ccc(N)c(C#N)c1 (stereo not given)	–	inactive
NC(=O)CN1CCCC1=O	-1.94%	–
CN1C2CCC(C)(C)C1CC(OC(=O)C(O)(c1cccs1)c1cccs1)C2 (stereo not given)	-6.19%	–
c1ccc2c(c1)Sc1ccccc1N2CC1CN2CCC1CC2 (stereo not given)	-5.42%	–
NC(=O)OCCCc1ccccc1	4.58%	–
CC[C@]1(O)CC[C@H]2[C@@H]3CCC4=CCCC[C@@H]4[C@H]3CC[C@@]21C	0.0051%	–
Cc1nnc2n1-c1sc(CCC(=O)N3CCOCC3)cc1C(c1ccccc1Cl)=NC2	-3.42%	–
CCOC(=O)c1cncn1C(C)c1ccccc1 (stereo not given)	-3.2%	–
CN1C[C@@H](NS(=O)(=O)N(C)C)C[C@@H]2c3cccc4c3c(cn4C)C[C@H]21	2.54%	–
CN(C)CCc1c[nH]c2cccc(O)c12	-6.31% [at 104 µM]	–
CC(C(O)c1ccccc1)N(C)C/C=C/c1ccccc1 (stereo not given)	-3.5%	–
CNC(=O)NC(O)C(Cl)(Cl)Cl (stereo not given)	-0.312%	–
O=C(CCCCl)c1ccc(F)cc1	-7.59%	–
CN(C)CCc1c[nH]c2ccc(O)cc12	-4.83% [at 104 µM]	–

Structure (SMILES)	activity change, negative = inhibition	Potency
CCOC(=O)c1ncn2c1CN(C)C(=O)c1c(I)cccc1-2	-3.31%	–
COc1ccc(CN2CCNCC2)c(OC)c1OC	-1.89%	–
Cc1c(Cl)c(=O)oc2cc(OP(=O)(OCCCl)OCCCl)ccc12	–	14.4 µM (active)
O=C1NCN(c2ccccc2)C12CCN(CCCOc1ccc(F)cc1)CC2	–	inactive
CCN(CC)Cc1nccn1-c1ccc([N+](=O)[O-])cc1C(=O)c1ccccc1Cl	2.6%	–
O=C1CN2CCOC2(c2ccccc2Cl)c2cc(Cl)ccc2N1 (stereo not given)	-3.81%	–
CN1C(=O)[C@@H](NC(=O)c2cc3ccccc3[nH]2)N=C(c2ccccc2)c2ccccc21	–	inactive
CC(C)(C)OC(=O)c1ncn2c1[C@@H]1CCCN1C(=O)c1c(Br)cccc1-2	0.553%	–
COc1ccc(C(=O)N2CCCC2=O)cc1	–	inactive
Nc1ccc(N)cc1	-5.49%	–
C[C@]12Cc3nonc3C[C@@H]1CC[C@@H]1[C@@H]2CC[C@@]2(C)[C@H]1CC[C@]2(C)O	-5.33%	–
c1cc2c(c(N3CCNCC3)c1)OCCO2	–	inactive
O=C(N[C@@H]1N=C(c2ccccc2F)c2cccc3c2N(CC3)C1=O)c1cc2ccccc2[nH]1	-12.5%	–
C[C@H]1CNCCc2ccc(Cl)cc21	0.111%	–
CCO[C@H]1O[C@@H]2OC3(C)CC[C@H]4[C@H](C)CC[C@@H]([C@H]1C)[C@@]24OO3	2.23%	–
CCCOC(=O)Cc1ccc(OCC(=O)N(CC)CC)c(OC)c1	-6.4%	–
ClC1=C(Cl)C2(Cl)C(CBr)CC1(Cl)C2(Cl)Cl (stereo not given)	3.65%	–
C=CCN1CC[C@]23CCCC[C@H]2[C@H]1Cc1ccc(O)cc13	-0.941%	–
CCC1(c2ccccc2)CCC(=O)NC1=O (stereo not given)	-2.05%	–
COP(=O)(OC)C(O)C(Cl)(Cl)Cl (stereo not given)	-0.777%	–
